The values below come from PubChem BioAssay.

Calls of active or inactive are those of the source.

A short description of test [1]: E. coli DRC41 culture turbidity changes, primary screen, E. coli filamentation inducer project, strain DRC41, OD650, 48 h (AID 1152).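 Also: E. coli MC1000 strain DRC41 lacking acrAB efflux pump and sulA.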 Conditions: E. coli DRC41 (acrAB sulA), higher = more signal, called active from +8 up or from −8 down.
A short description of test [2]: small-molecule binders of probe aLefty1, primary screen, biochemical, small-molecule microarray, 635/667 nm fluorescence (AID 1153).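 Also: score merges spot fluorescence with signal-to-noise ratio from the scanned slide images.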 To be noted: higher = more signal.
The nature of test [3]: PSAC antagonists in infected red cells, primary screen, cell-based, P. falciparum Indochina, OD700, 1 h (AID 1154). Conditions: P. falciparum Indochina infected RBC osmotic lysis, higher = more signal, called active from +8 up or from −8 down.
Test [4] can be described thus: PSAC antagonists in infected red cells, primary screen, cell-based, P. falciparum Indochina, OD700, 2 h (AID 1155).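 Also: lysis reports solute entry through the parasite surface anion channel PSAC; channel blockers reduce lysis of infected cells.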 Conditions: P. falciparum Indochina infected erythrocytes, osmotic lysis OD700; higher = more signal, called active from +8 up or from −8 down.
Test [5] can be described thus: osmotic lysis modulators in infected erythrocytes, primary screen, PSAC antagonist project, cell-based, P. falciparum Indochina, OD700, 3 h (AID 1156). Conditions: higher = more signal, called active from +8 up or from −8 down.
Test [6] in a line: PSAC antagonists in infected red cells, primary screen, cell-based, P. falciparum Indochina, OD700, 18 h (AID 1157). To be noted: P. falciparum Indochina infected erythrocytes, osmotic lysis OD700, 18 h; higher = more signal, called active from +8 up or from −8 down.
Test [7] is described as follows: modulators of S6 phosphorylation in cells, primary screen, cell-based, A549, cytoblot, luminescence, serum-stimulated (AID 1158).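 Also: serum-stimulated A549 lung adenocarcinoma cells; signal is phosphorylated S6 detected by cytoblot immunostaining with HRP secondary.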 Conditions: A549 phospho-S6 cytoblot, 5 h, higher = more signal.
Test [8] has as its target NADPH oxidase 2 (Homo sapiens) (UniProt P04839). The experiment in a line: NOX2-dependent H2O2 signal modulators, primary screen, NOX inhibitor project, cell-based, HEK293-NOX2, PMA-stimulated, Amplex Red fluorescence (AID 1159). Also: test concentration not given here. To be noted: 45 min, higher = more signal, called active from +8 up or from −8 down.
In test [9] the target is NADPH oxidase 4 (Homo sapiens) (UniProt Q9NPH5). As to the kind of experiment: NOX4-dependent H2O2 signal modulators, primary screen, NOX inhibitor project, cell-based, HEK293-NOX4, tetracycline-induced, Amplex Red fluorescence (AID 1160). To be noted: 45 min, higher = more signal, called active from +8 up or from −8 down.
Test [10] concerns the target NADPH oxidase 5 (Homo sapiens) (UniProt Q96PH1). As to the kind of experiment: NOX5-dependent H2O2 signal modulators, primary screen, NOX inhibitor project, cell-based, HEK293-NOX5, Amplex Red fluorescence (AID 1161). Conditions: HEK293-NOX5, ionomycin, 45 min, higher = more signal.
Test [11] in a line: A549 cell viability effects, profiling panel, calcein-AM fluorescence, 48 h, basal (AID 1162). Also: test concentration not given here. Conditions: higher = more signal.
A short description of test [12]: adipocyte viability effects, profiling panel, cell-based, 3T3-L1 adipocytes, calcein-AM fluorescence, 48 h, basal (AID 1163). Also: test concentration not given here. Conditions: 3T3-L1 adipocytes viability, higher = more signal.
Test [13] is described as follows: HepG2 cell viability effects, profiling panel, calcein-AM fluorescence, 48 h, basal (AID 1164). Also: test concentration not given here. To be noted: higher = more signal.
Test [14] in a line: MM1S cell viability effects, profiling panel, calcein-AM fluorescence, 48 h, basal (AID 1165).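 Also: viability of MM1S multiple myeloma cells under basal unstimulated conditions; test concentration not given here.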 Conditions: higher = more signal.
The nature of test [15]: basal RPMI8226 viability, no added stimulus, profiling panel, cell-based, calcein-AM fluorescence, 48 h, PK04 Diversity Set (AID 1166).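 Also: cells grown under basal conditions without added stimulus; test concentration not given here.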 Conditions: RPMI8226 myeloma viability, higher = more signal.
The nature of test [16]: basal HepG2 mitochondrial membrane potential changes, profiling panel, cell-based, JC-1 fluorescence, 24 h, 100 nL compound (AID 1167). Also: test concentration not given here. Conditions: higher = more signal.
Test [17] is described as follows: basal 3T3-L1 adipocyte mitochondrial potential changes, profiling panel, cell-based, JC-1 fluorescence, 3T3-L1 adipocytes, 24 h, 100 nL compound (AID 1168). Also: test concentration not given here. Conditions: JC-1 mitochondrial fluorescence, higher = more signal, called active from +8 up or from −8 down.
Test [18] in a line: basal RPMI8226 mitochondrial membrane potential changes, profiling panel, cell-based, JC-1 fluorescence, 24 h, 100 nL compound (AID 1169). Also: test concentration not given here. Conditions: RPMI8226 myeloma, JC-1 mitochondrial potential fluorescence, higher = more signal.
Test [19] can be described thus: basal MM1S mitochondrial membrane potential changes, profiling panel, cell-based, JC-1 fluorescence, 24 h, 100 nL compound (AID 1170). Also: test concentration not given here. Conditions: higher = more signal.
Test [20] in a line: A549 lung cancer cell viability effects, profiling panel, resazurin fluorescence, 24 h, PK04 Diversity Set (AID 1171). Also: test concentration not given here. To be noted: higher = more signal, called active from +8 up or from −8 down.

Chain of NADPH oxidase 4 (Homo sapiens) (Q9NPH5 whole entry, looked up): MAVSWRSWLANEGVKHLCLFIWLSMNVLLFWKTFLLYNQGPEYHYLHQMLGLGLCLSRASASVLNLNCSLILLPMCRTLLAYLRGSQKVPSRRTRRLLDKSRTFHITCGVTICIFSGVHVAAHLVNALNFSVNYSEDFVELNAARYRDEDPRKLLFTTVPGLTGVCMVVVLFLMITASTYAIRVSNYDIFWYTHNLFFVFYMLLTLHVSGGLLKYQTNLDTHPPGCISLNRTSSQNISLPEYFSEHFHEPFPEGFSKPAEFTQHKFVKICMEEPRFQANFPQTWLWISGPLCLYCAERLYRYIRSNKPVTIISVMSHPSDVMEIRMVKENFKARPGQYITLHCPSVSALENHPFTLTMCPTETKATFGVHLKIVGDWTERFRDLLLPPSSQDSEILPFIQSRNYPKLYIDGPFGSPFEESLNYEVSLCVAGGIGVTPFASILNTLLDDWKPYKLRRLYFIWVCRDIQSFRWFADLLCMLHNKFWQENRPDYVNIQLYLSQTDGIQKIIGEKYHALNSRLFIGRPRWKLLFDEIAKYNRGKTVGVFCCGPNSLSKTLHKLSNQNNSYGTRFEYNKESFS
Chain of NADPH oxidase 5 (Homo sapiens) (Q96PH1 whole entry, looked up): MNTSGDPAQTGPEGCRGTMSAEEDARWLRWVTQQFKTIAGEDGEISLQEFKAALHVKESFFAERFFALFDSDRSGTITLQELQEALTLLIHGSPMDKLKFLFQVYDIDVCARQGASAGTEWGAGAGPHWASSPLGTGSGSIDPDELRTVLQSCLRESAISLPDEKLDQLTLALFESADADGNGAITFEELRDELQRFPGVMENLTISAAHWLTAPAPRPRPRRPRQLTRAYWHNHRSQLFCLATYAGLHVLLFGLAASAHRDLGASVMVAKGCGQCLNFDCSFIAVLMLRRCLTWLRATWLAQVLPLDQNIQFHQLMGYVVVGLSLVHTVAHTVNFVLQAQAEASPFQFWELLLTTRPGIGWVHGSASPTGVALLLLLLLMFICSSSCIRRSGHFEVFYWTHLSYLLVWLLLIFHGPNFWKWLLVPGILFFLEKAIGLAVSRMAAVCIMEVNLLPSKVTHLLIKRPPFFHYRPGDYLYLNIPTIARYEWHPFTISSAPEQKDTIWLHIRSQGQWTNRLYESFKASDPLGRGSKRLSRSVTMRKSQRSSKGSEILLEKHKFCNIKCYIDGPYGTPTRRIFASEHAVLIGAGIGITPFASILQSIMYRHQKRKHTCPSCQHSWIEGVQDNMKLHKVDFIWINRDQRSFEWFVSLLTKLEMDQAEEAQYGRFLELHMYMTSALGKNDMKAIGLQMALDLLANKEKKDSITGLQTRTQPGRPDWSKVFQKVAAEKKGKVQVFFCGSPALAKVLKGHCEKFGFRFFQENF
Chain of NADPH oxidase 2 (Homo sapiens) (P04839 whole entry, looked up): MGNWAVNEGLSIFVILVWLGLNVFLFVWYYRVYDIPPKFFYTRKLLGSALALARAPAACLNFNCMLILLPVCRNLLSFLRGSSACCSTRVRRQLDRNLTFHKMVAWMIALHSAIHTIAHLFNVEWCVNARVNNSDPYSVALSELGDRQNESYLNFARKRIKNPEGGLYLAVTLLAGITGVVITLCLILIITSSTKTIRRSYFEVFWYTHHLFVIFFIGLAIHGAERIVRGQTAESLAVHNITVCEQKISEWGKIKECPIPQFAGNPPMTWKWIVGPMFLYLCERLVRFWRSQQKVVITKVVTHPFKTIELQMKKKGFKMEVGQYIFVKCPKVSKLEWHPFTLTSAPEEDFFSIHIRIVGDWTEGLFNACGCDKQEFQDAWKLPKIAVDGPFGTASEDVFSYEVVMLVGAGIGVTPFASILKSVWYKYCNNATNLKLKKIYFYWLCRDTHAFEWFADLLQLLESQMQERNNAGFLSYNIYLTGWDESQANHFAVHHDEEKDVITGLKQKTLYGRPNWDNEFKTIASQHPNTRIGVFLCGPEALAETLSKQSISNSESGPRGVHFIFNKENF

For `O=c1cccc(-c2cccc3ccccc23)o1`, the z-score in test [1] was 0.109 (inactive); in [3], 6.68 (inactive); in test [4], 1.37 (inactive); in test [5], -0.276 (inactive); in [6], 0.832 (inactive); in [7], -0.312. In addition, the z-score in [8] is -0.112 (inactive); in test [9], -2.39 (inactive); in test [10], -0.0533; in test [11] it was -1.07; in test [12], -0.893; in [13], 0.0962. In addition, the z-score is -1.09 in test [14]; -1.84 in test [15]; 0.113 in test [16]; 1.05 (inactive) in test [17]; 0.608 in test [18]; -1.07 in test [19]. The z-score in [20] is 0.058 (inactive). In test [2], this compound showed a composite z-score of 0.106.

As for `NC(=O)[C@@]1(CCS(=O)(=O)c2ccccc2)N=C(c2ccc(OCCCO)cc2)O[C@H]1c1ccccc1`, the z-score was 1.24 (inactive) in [1]; 19.7 (active) in test [3]; 2.48 (inactive) in test [4]; 1.4 (inactive) in [5]; -0.898 (inactive) in [6]; 2.09 in [7]. In addition, the z-score in [8] is -3.88 (inactive); in test [9], -1.85 (inactive); in [10], -1.61; in test [11], -0.291; in test [12] it was 0.957; in test [13], -1.94. Also, the z-score in [14] is 0.614; in test [15], -1.13; in [16] it was -0.209; in test [17], -0.219 (inactive); in [18] it was 0.634; in test [19], -0.659. For the same compound, the z-score in test [20] is 0.798 (inactive). The compound further registered a composite z-score in test [2] of 0.254.

For `C=CCN1Cc2ccccc2C[C@@]2(COC(c3ccc(OCCCO)cc3)=N2)C1=O`, the z-score is 0.754 (inactive) in [1]; 22.7 (active) in [3]; 5.46 (inactive) in test [4]; 5.11 (inactive) in [5]; 0.985 (inactive) in test [6]; -0.14 in test [7]. Besides, the z-score in test [8] was -5.73 (inactive); in test [9], -1.35 (inactive); in test [10], -3.28; in test [11], 0.386; in test [12], 0.72; in [13], 0.741. For the same compound, the z-score in test [14] was -3.59; in [15] it was -2.52; in test [16], 1.32; in test [17], 0.94 (inactive); in test [18], -0.988; in test [19], -2.19. Besides, in test [20], the z-score was -1.56 (inactive). The composite z-score in test [2] worked out at 0.121.

Turning to `COc1c(C)cc(-c2cc3c(c(-c4ccccc4)n2)[Si](C(C)C)(C(C)C)O[C@H]3c2ccccc2)cc1C`, the z-score in test [1] was -1.11 (inactive); in test [3], 0.481 (inactive); in [4], -0.129 (inactive); in test [5] it was -0.561 (inactive); in test [6], 0.284 (inactive); in [7], 0.291. Further, the z-score was -1.36 (inactive) in test [8]; 0.788 (inactive) in test [9]; -0.334 in [10]; -0.77 in test [11]; -0.11 in test [12]; -0.0094 in test [13]. Further, the z-score in test [14] is -0.521; in test [15] it was -1.98; in [16], -1.21; in test [17], -1 (inactive); in [18] it was -0.016; in test [19], -0.198. Also, in test [20], the z-score was -0.0824 (inactive). In test [2], the composite z-score was 0.176.

As to `COCCOC(=O)N1C(=O)[C@@]2(c3cc(C#CC4=CCCCC4)ccc31)[C@H](c1ccc(OCCO)cc1)N1[C@H](c3ccccc3)[C@H](c3ccccc3)OC(=O)[C@H]1[C@@H]2C(=O)Nc1nc2ccccc2s1`, the z-score in test [1] was 2.88 (inactive); in test [3] it was 2.35 (inactive); in [4], 0.922 (inactive); in test [5], -0.419 (inactive); in test [6] it was 1.83 (inactive); in test [7], 1.24. Also, the z-score is 0.821 (inactive) in [8]; 0.824 (inactive) in [9]; 1.35 in [10]; 0.642 in [11]; 0.0841 in test [12]; -0.153 in test [13]. Further, the z-score in test [14] was -0.381; in test [15], -0.259; in test [16] it was -2.79; in [17] it was -0.216 (inactive); in test [18] it was -0.932; in [19] it was -1.63. The z-score in [20] is -0.057 (inactive). In addition, the composite z-score in [2] was determined as 0.114.

`COc1ccc(C(=O)Nc2cccc(CN3C(=O)[C@@]4(O[C@@H](CC(=O)N5Cc6ccccc6C[C@H]5CO)[C@H]([Si](C)(C)c5ccc(OC)cc5)[C@H]4C)c4ccccc43)c2)cc1`: the z-score is -0.333 (inactive) in [1]; 4.24 (inactive) in [3]; 1.49 (inactive) in test [4]; 0.712 (inactive) in test [5]; 0.768 (inactive) in test [6]; 1.33 in test [7]. Also, the z-score is -1.03 (inactive) in test [8]; 0.0938 (inactive) in [9]; -0.713 in test [10]; 0.0601 in test [11]; 0.778 in test [12]; -0.446 in test [13]. Besides, the z-score in test [14] was -2.57; in test [15], -3.06; in test [16], 0.851; in [17] it was 0.862 (inactive); in test [18], -0.976; in test [19], -1.88. Further, the z-score in test [20] is -0.967 (inactive). This compound gave a composite z-score in [2] of 0.139.

In the case of `CC(c1ccccc1)C(O)C1C=CC2C(=O)N(c3ccccc3)C(=O)C2N1Nc1ccccc1F` (stereo not given), the z-score in [1] was 0.207 (inactive); in test [3], 0.784 (inactive); in test [4], -0.11 (inactive); in test [5], -0.597 (inactive); in test [6] it was -0.865 (inactive); in test [7], 0.0297. The z-score in [8] was -0.652 (inactive); in test [9] it was -0.714 (inactive); in test [10], 0.381; in [11] it was -0.221; in test [12], -0.146; in [13], -0.77. Further, the z-score in [14] is 0.214; in [15], -0.975; in test [16], -1.13; in test [17], -0.994 (inactive); in test [18], 0.387; in test [19], -0.289. Besides, in [20], the z-score is 0.959 (inactive). Further, the composite z-score in test [2] was determined as 0.0146.

`COc1ccc([Si](C)(C)[C@H]2[C@H](CC(=O)N(CCO)Cc3ccccc3)O[C@@]3(C(=O)N(Cc4cccc(N5C(=O)c6cccc7cccc5c67)c4)c4ccccc43)[C@@H]2C)cc1`: the z-score is 1.33 (inactive) in test [1]; 13.2 (active) in test [3]; 0.787 (inactive) in test [4]; -0.924 (inactive) in [5]; -0.34 (inactive) in test [6]; 2.67 in test [7]. The z-score in [8] was 0.38 (inactive); in test [9], 0.39 (inactive); in test [10], 1.83; in [11] it was -0.191; in [12], 0.996; in [13], -1.5. The z-score in [14] was -0.883; in test [15], -4.29; in [16], 0.0381; in [17], 2.83 (inactive); in test [18] it was -1.06; in [19] it was -1.08. In test [20], the z-score is -2.32 (inactive). This compound also had a composite z-score in test [2] of -0.0507.

Consider `C[N+](C)(C)CCCC[C@@H]1NC(=O)[C@H]2C[C@@H](C(=O)O)[C@@H](c3cccc(OCCO)c3)N2C1=O`, for which the z-score in test [1] was -0.0215 (inactive); in [3] it was 1.15 (inactive); in [4], 0.729 (inactive); in test [5] it was -1.43 (inactive); in [6] it was 0.252 (inactive); in test [7] it was 0.743. Besides, the z-score is 0.114 (inactive) in [8]; 0.0916 (inactive) in test [9]; 0.986 in test [10]; 0.244 in test [11]; -0.552 in [12]; 0.438 in test [13]. The z-score in test [14] was 0.797; in test [15], 0.91; in test [16] it was 2.37; in test [17], -0.448 (inactive); in test [18], -0.741; in test [19], -0.631. The z-score in [20] is -0.141 (inactive). The composite z-score in test [2] is 1.69.
